Dicer processing = inhibitors of human Dicer processing of pre-microRNA | cat-ELCCA pre-miR-21 Dicer processing, chemiluminescence; hits give high values | z-score at 25 µM | actives 6% (n = 47,000) | AID 1347074; in the data active = z-score above about 3, passing the limit was not always enough;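 note: plate controls were vehicle for no effect and no enzyme for full effect; higher signal means more uncleaved substrate so more Dicer inhibition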
* marks the source's active call; other numbers are inactive results. Many of the other results were omitted from the sample, so hits are more common in it than they were.

For Cc1nc(N2CCN(Cc3ccc4c(c3)OCO4)CC2)[nH]c(=O)c1CCC(C)C the results were Dicer processing 3.74*.
Screening Cc1ccc(-c2nc3cc(N)ccc3o2)cc1N returned Dicer processing 0.6.
`Cc1cc(C)nc(N2N=C(CSc3ccc(Cl)cc3)CC2=O)n1` gave Dicer processing -0.85.
For Cc1cc(N=C(N)N=C(N)N)ccc1Br the results were Dicer processing 0.97.
For Cc1ccccc1S(=O)(=O)Nc1ccc2oc3c(c2c1)CCCC3 the results were Dicer processing 3.9*.
For Cn1c(=O)c2c(O)c([N+](=O)[O-])c(=O)n(-c3ccccc3)c2n(C)c1=O the results were Dicer processing -2.18.
For O=C1CC(NCc2ccc(Cl)cc2)C(=O)N1c1ccc(Br)cc1 (centres undefined) the results were Dicer processing -3.31.
Screening CCOc1ccc(-c2nc(-c3ccc(-c4cccc(OC)c4)nc3OC)no2)cc1 returned Dicer processing 0.66.
Screening Cc1ccc2oc(=O)n(Cc3ccccc3OC(C)C)c2c1 returned Dicer processing 5.1*.
`COc1ccc(C2C/C(=N/O)C(C)C(c3ccc(OC)cc3)N2)cc1` (centres undefined) gave Dicer processing 1.45.
`CC1(C)COC(c2ccccc2COC(=O)c2ccc(C(C)(C)C)cc2)=N1` gave Dicer processing -0.15.
Screening Cc1ccc(N=Cc2cc(-c3ccccc3)sc2O)c(C)c1 returned Dicer processing 0.91.
Screening Cc1cc(C)c(C#N)c(Nc2ccc(F)cc2)n1 returned Dicer processing -0.61.
For O=c1[nH]c(=O)n(C2O[C@H](CO)[C@@H](O)[C@H]2O)cc1Br (some centres undefined) the results were Dicer processing 1.43.
For COc1ccc(Cc2c(O)nc(N)[nH]c2=O)cc1 the results were Dicer processing -0.85.
For CCCCNC(=O)n1ccc(-c2nn(-c3ccc(F)cc3)ccc2=O)n1 the results were Dicer processing 1.45.
For O=C(CSc1nnnn1-c1ccccc1)Nc1ccc2c(c1)OCO2 the results were Dicer processing 0.
For Cc1c(C#N)c(N)n(Cc2cc(C(F)(F)F)cc(C(F)(F)F)c2)c1C the results were Dicer processing 1.53.
For CCN1C(=O)C2(/C(=C(/O)c3ccc(OC)c(C)c3)C(=O)C(=O)N2CCN(C)C)c2ccccc21 (centres undefined) the results were Dicer processing -3.95.
For CCOc1cc(C(Nc2cc(C)ccn2)c2ccc3cccnc3c2O)ccc1OC (centres undefined) the results were Dicer processing -0.73.
CCN(CC)C(=O)Cn1cc(C(=O)C2CC2)c2ccccc21 was read as Dicer processing 4.08*.
`Cc1oc(C(C)(C)C)cc1C(=O)CC#N` gave Dicer processing 0.27.
For O=C(O)CCC1=NN2C=Nc3sc4c(c3C2NC1=O)CCCC4 (centres undefined) the results were Dicer processing 3.3*.
COCCCN1CN=C(NS(=O)(=O)c2ccc(C)cc2)NC1 was read as Dicer processing -2.55.
Cn1c(=O)[nH]c(=O)c2c1nc1n2CC(c2ccccc2)=NN1 was read as Dicer processing -1.29.
Screening CC(=O)c1ccc2c(c1)C(C)C(=O)N2C (centres undefined) returned Dicer processing -0.7.
Screening N#Cc1nc(-c2ccc(Cl)cc2)oc1N1CCOCC1 returned Dicer processing 3.68*.
For COc1ccccc1C1C2=C(CCCC2=O)Nc2nnnn21 (centres undefined) the results were Dicer processing 1.63.
For CCOC(=O)NN1C(=O)c2cccc3cccc(c23)C1=O the results were Dicer processing -0.31.
`CCOCCCNC(=O)Cn1cnc2c1c(=O)n(C)c(=O)n2C` gave Dicer processing 1.34.
For C=CCSc1nnc2sc3ccccc3n12 the results were Dicer processing 0.61.
Screening CCN(CC)Cc1c(C)[nH]c2ccc(C)cc2c1=O returned Dicer processing 3.
Screening O=[N+]([O-])c1ccc(-n2ncc(-c3nnnn3-c3ccccc3)c2-c2ccccc2)cc1 returned Dicer processing -0.7.
COC(=O)c1ccc(C2Oc3ccccc3C3CC(c4cc(OC)ccc4O)=NN32)cc1 (centres undefined) was read as Dicer processing 2.66.
Screening Oc1ccccc1-c1nc2ccccc2[nH]1 returned Dicer processing 3.18*.
O=C(O)CCSC1=CCS(=O)(=O)c2ccc(Cl)cc21 was read as Dicer processing 1.87.
For O=C1c2ccccc2C(=O)N1c1snnc1-c1ccc(C(F)(F)F)cc1 the results were Dicer processing -0.62.
Screening O=C(NCc1cccs1)c1cc2n(n1)C(C(F)(F)F)CC(c1ccc(F)cc1)N2 (centres undefined) returned Dicer processing 1.17.
Screening O=C(O)C1C2C=CC(O2)C1C(=O)NCc1cccc(Cl)c1 (centres undefined) returned Dicer processing 4.43*.

High-throughput results: PubChem, Center for Chemical Genomics, University of Michigan
